Screening data deposited in PubChem BioAssay by several laboratories.
MPTP inh = inhibitors of mitochondrial permeability transition pore | inhibition, % at 10 µM | AID 602449 | hit rate 1.4% among 360,000 | isolated mouse mitochondria, Ca2+ swelling absorbance, 30 min;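 active = inhibition of 50% or more, scaled per plate between neutral and stimulator controls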;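 also: 0% = DMSO wells given calcium and 100% = 1 mM EGTA wells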
NR3A LBD binder = modulates the human NR3A ligand-binding domain. NR3A LBD differential scanning fluorimetry, Tm shift; 0% = protein alone, 100% = glycine-bound protein. Tm shift relative to glycine control, % at 25 µM. hit rate 2.5% among 340,000. AID 1259313;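 active = melting temperature shift of at least 10% of the positive control shift, at one fixed dose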
Beta apoptosis = beta cell apoptosis inhibition | INS-1E cytokine-induced death, ATP luminescence, 48 h; percent of positive-control rescue, neutral wells zero | protection from apoptosis, % (no concentration beside the values) | hit rate 0.8% among 300,000 | AID 435005;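 active = Every replicate reaches about 75%, or at least half do and their mean reaches it too, limit read from the data; inconclusive = At least half of replicates reach the limit but their mean does not; inactive = Under half of replicates reach the limit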;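 also: 0% = cytokine-treated negative control wells and 100% = positive control rescue; higher means more ATP so stronger rescue from cytokine killing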
Gli-Sufu block = antagonists of Gli-Sufu signaling | hit rate 0.74% among 340,000 | Sufu-KO-LIGHT fibroblasts, Gli luciferase reporter luminescence | inhibition, % at 5 µM;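 active = inhibition above about 55%, limit read from the data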;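 also: 0% = DMSO-treated cells and 100% = wells with medium but no cells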
Mdm2 MdmX PPI = inhibitors of human Mdm2/MdmX interaction; O15151+Q00987; SaOS-2 split-luciferase Mdm2/MdmX complementation, luminescence; inhibition, % at 8 µM; hit rate 3% among 330,000; AID 485346;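 active = inhibition of at least 50% at 8 µM in the primary screen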
CSC inhib = blocks cancer stem cells; AID 2717; cancer stem cell-like cells viability, luminescence; inhibition, % at 7.5 µM; hit rate 1.1% among 300,000; in the data active = inhibition above about 75%; inconclusive = no clear call, values can overlap the other calls; tested in HMLE shEcad cells
Mdm2 MdmX conf = human Mdm2/MdmX binding inhibition, confirmed | hit rate 55% among 10,000 | luminescent assay | inhibition, % at 8 µM | shares compounds with Mdm2 MdmX PPI | AID 489028; in the data active = inhibition above about 40%
FLuc counter = inhibits full-length luciferase, flagging false Mdm2/MdmX hits. shares compounds with Mdm2 MdmX PPI. SaOS-2 full-length luciferase counterscreen, luminescence. inhibition, % at 8 µM. hit rate 77% among 6,200. AID 504607;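 active = mean inhibition at 8 µM reaching about 37%, which flags the compound as non-specific, limit read from the data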;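 also: p53-null SaOS-2 cells with luciferase driven by a doxycycline-inducible promoter; compound on cells about two nights before reading with doxycycline added after day one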
The depositor's hits bear a star; u = inconclusive; x = not tested or not shown. Compounds with a hit are over-represented: about 6.6% of the library has one in this group of screens.

SMILES	MPTP inh	NR3A LBD binder	Beta apoptosis	Gli-Sufu block	Mdm2 MdmX PPI	CSC inhib	Mdm2 MdmX conf	others
O=C(NNC(=O)C12CC3CC(CC(C3)C1)C2)c1ccccc1O	-2.0	1.0	70.4	-0.6	52.5*	0.0	17.4
c1ccc(C2CC(c3ccccc3)n3c(nc4ccccc43)N2)cc1 (centres undefined)	-1.7	8.0	3.6	6.4	63.3*	-17.4	40.0*	FLuc counter=47.7*
COc1cc(NC(=S)Nc2ccccn2)c(OC)cc1Cl	1.9	1.7	-10.7	-0.8	8.4	8.6	x
NC(=O)c1ccccc1Nc1nc2nc3ccccc3c(=O)n2cc1Br	x	-9.8	-1.2	3.1	73.7*	15.4	-4.8
COc1cccc(-c2cc(-c3cccnc3)nc(N)c2C#N)c1	2.1	0.4	-1.2	-4.7	59.5*	-3.7	11.5
CCOc1ccc2cc(S(=O)(=O)N3CCCCC3)ccc2c1	-0.8	-1.6	-3.5	4.9	0.7	17.2	x
CNc1cc(-n2nc(C)cc2-c2ccccc2)ncn1	-0.1	1.8	-1.7	-4.6	14.5	-12.0	x
COc1ccc(CN(C(=O)CSc2nnc(-c3c[nH]c4ccccc34)o2)c2ccc(F)cc2)cc1OC	2.7	-0.7	-17.4	20.5	66.1*	65.9	74.0*	FLuc counter=70.3*
c1ccc2c(NCCCN3CCOCC3)c3ccccc3nc2c1	x	x	103.8*	x	84.5*	51.2	79.4*	FLuc counter=5.5
N/C(=N\OC(=O)CCC(=O)O)c1ncc(C(F)(F)F)cc1Cl	-0.5	-1.0	x	3.1	18.6	-4.1	x
COc1ccc(C[C@H]2CN3C(=NC[C@@H]3Cc3ccccc3)N2CCNC(=O)CCC2CCCCC2)cc1	2.2	-4.7	100.8*	16.9	88.3*	127.7*	28.0	FLuc counter=53.7*
CCOC(=O)c1cnn(-c2ccccc2)c1-c1ccncc1	-0.1	0.3	-9.8	3.6	4.1	-12.1	x
Cc1ccc2[nH]c(C(=O)N/N=C/c3ccccc3O)c(C)c2c1	6.6	19.5*	86.0*	11.2	59.0*	37.9	77.6*	FLuc counter=25.3
O=S(=O)(Nc1nc2ccccc2nc1Nc1ccc2c(c1)OCO2)c1ccccc1	40.7	8.4	x	17.9	4.8	x	x
CCN1C(=O)c2cccc3c(NC(=O)c4ccc5c(c4)OCCO5)ccc1c23	-0.1	3.0	-19.0	-8.4	51.0*	-14.0	3.6
CC1(C)C[C@H](O)[C@]2(CO)[C@H](O)C[C@]3(C)C(=CCC4[C@@]5(C)CC[C@H](O)C(C)(C)C5CC[C@]43C)[C@@H]2C1 (some centres undefined)	-0.7	-6.9	55.6	4.7	100.5*	u	28.5
CC(=O)Nc1ccc(NC(=O)CSc2ccccn2)cc1	-0.6	-8.2	1.8	7.7	12.9	-26.2	x
COc1cc(NC(=O)c2cc(-c3ccccc3)nc3c2cnn3C(C)C)cc(OC)c1OC	6.5	0.3	26.0	16.0	62.9*	29.0	27.9
O=c1[nH]c(=O)n(Cc2ccco2)c2c1C(C(F)(F)F)(C(F)(F)F)N=C(C1CCCCC1)N2	9.2	0.8	7.0	3.6	5.5	-19.7	x
O=C1C(=O)c2ccc(-c3ccccc3)cc2-c2ccccc21	13.4	-1.3	97.9*	-1.4	84.1*	130.8*	100.2*	FLuc counter=52.0*
O=C(Nc1cc(S(=O)(=O)Nc2ccc(Cl)cc2)ccc1N1CCCCC1)c1ccc(F)cc1	39.4	24.6*	111.7*	29.5	71.8*	90.5*	35.1
CCOc1ccccc1C(=O)Nc1ccccc1C(N)=O	-3.1	-1.6	-6.3	8.8	0.8	-6.4	x
C=CCn1c(SCC(=O)Nc2sccc2C(N)=O)nc2sc(CC)cc2c1=O	8.4	0.3	7.3	15.3	59.1*	15.1	38.5	FLuc counter=74.4*
O=C(COc1ccc2cc(-c3ccccc3)c(=O)oc2c1)NCC1CCC(C(=O)O)CC1 (centres undefined)	0.3	-0.7	-2.0	-7.6	8.3	3.8	x
COC(=O)[C@@]1(Cc2ccccc2)[C@H]2C(=O)N(Cc3ccccc3)C(=O)[C@H]2[C@H]2CN=C(SCc3ccccc3)N21	-0.5	3.1	x	7.2	88.8*	x	85.5*	FLuc counter=34.6
SMILES	MPTP inh	NR3A LBD binder	Beta apoptosis	Gli-Sufu block	Mdm2 MdmX PPI	CSC inhib	Mdm2 MdmX conf	others
Cc1ccn2c(NC3CCCCC3)c(-c3ccc(SC4CCCCC4)cc3)nc2c1	5.7	x	x	x	x	x	x
COC(=O)C1=C(C)N(Cc2ccccc2)C(=NCc2ccccc2)N[C@H]1c1cccc(F)c1	1.2	-3.0	26.3	22.5	74.2*	27.5	37.6	FLuc counter=47.0*
COc1cc(C#Cc2c(-c3cncn3C)n(C)c3ccc(-c4ccc(CN5CCOCC5)cc4)cc23)cc(OC)c1	-1.2	-4.6	27.5	-1.2	69.7*	x	-6.7
CC(NC(=O)c1ccccc1F)c1nnc(SCC(=O)NC2CCCC2)n1C (centres undefined)	-1.2	-1.6	-2.6	15.1	-6.3	-6.7	x
Cc1nn(-c2ccc(N3CCOCC3)nn2)c(C)c1CCC(=O)N1CCN(C)CC1	-0.8	1.9	-12.4	-9.9	4.8	5.0	x
CCOc1ccccc1NC(=O)c1nc(S(=O)(=O)Cc2ccccc2)ncc1Cl	-2.9	2.4	x	-0.2	97.1*	x	96.8*	FLuc counter=0.2
CC1=CC(=Nc2c(C)n(C)n(-c3ccccc3)c2=O)C=CC1=O	x	x	3.8	x	69.0*	10.5	7.5
COc1ccc(CCNC(=O)CC(C)S(=O)(=O)c2ccc3c(c2)NC(=O)CO3)cc1OC (centres undefined)	-3.3	1.8	-4.1	4.2	12.3	-4.5	x
O=C(Nc1ccc(F)cc1)C(c1cccc(F)c1)N1CCN(C(=O)c2ccco2)CC1 (centres undefined)	-0.9	x	x	x	x	x	x
COc1ccc(OC)c(CCNC(=O)CCC(=O)N2CCOc3ccc(C)cc32)c1	-1.0	-2.5	-5.7	4.7	-3.8	16.8	x
CCNC(=O)Nc1nc2ccccc2s1	-2.0	-1.0	-1.1	-17.7	-53.6	-4.2	x
O=C(Nc1ccc(Cl)cc1Cl)c1ccc(Br)o1	-0.1	2.2	-1.7	-58.9	-8.0	-3.8	x
Cc1ccccc1OC1CCN(C(=O)C2CCC(=O)N(C3CCCC3)C2)CC1 (centres undefined)	0.4	1.8	x	14.6	7.1	x	x
O=C1[C@H]2[C@@H](C3CC3)N3C(=O)CN(Cc4ccccn4)C(=O)[C@@]3(Cc3ccccc3)[C@H]2C(=O)N1c1ccccc1	0.3	-2.3	-7.0	-10.9	6.5	19.2	x
CC(C)(C)C(=O)O/N=C(\N)c1ccc(Oc2cc(Cl)cc(Cl)c2)c([N+](=O)[O-])c1	1.0	-3.5	8.8	0.0	60.3*	22.1	7.5
O=C(Nc1ccccc1)c1cccc(NC(=O)c2ccco2)c1	1.3	5.9	-3.0	-0.9	9.6	2.5	x
O=C1C(Cc2ccccc2)Nc2ncnc(N3CCc4ccccc4C3)c2N1Cc1ccc(Cl)cc1 (centres undefined)	-0.6	-29.8	17.1	-3.5	56.0*	67.0	49.1*	FLuc counter=57.3*
O=C(Cc1ccccc1)NCCc1ccc(Cl)cc1Cl	0.9	-0.1	-2.2	-1.3	12.1	x	x
